# Results from PMC7862700, “An all-to-all approach to the identification of sequence-specific readers for epigenetic DNA modifications on cytosine”.
# Columns and labels:
# Experiment in all cases: DAPPL (digital affinity profiling via proximity ligation, sequencing); 10 mM Tris-HCl pH 7.5, 50 mM NaCl, 1 mM DTT, 4% glycerol, room temperature, 30 min; GST-TFs on glutathione beads, 16-mer random dsDNA library, 0.1% formaldehyde crosslink after washing; high values mean tight binding
# FLI1 = molecular target: T1, FLI1 (Homo sapiens, UniProt Q01543 1-452); settings: protein: recombinant; tags: N-terminal GST; dsDNA, one strand shown
# T1 sequence: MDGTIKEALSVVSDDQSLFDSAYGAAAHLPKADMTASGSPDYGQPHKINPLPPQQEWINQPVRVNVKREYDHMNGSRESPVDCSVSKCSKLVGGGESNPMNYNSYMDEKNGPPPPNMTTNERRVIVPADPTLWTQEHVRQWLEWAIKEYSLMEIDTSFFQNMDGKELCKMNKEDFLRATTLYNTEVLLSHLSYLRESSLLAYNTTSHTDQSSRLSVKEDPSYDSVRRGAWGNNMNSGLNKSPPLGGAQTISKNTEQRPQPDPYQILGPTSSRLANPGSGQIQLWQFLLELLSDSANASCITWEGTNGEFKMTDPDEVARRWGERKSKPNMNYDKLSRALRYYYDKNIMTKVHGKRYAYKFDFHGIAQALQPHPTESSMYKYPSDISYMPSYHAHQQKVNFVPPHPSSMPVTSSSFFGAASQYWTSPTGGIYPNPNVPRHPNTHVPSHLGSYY
# How it was run: (§1)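 Yeast served to express human transcription factors as GST fusions, which were then captured on glutathione beads and labelled with DNA barcodes. Pooled with a tag-only sample, they were incubated with 200 nmole of a 16-mer random double-stranded DNA library for 30 min at room temperature in Tris/NaCl/DTT/glycerol buffer, washed, crosslinked with 0.1% formaldehyde, ligated by proximity, amplified by PCR and sequenced. Dividing each hexamer's read frequency for a factor by its frequency for the tag-only sample gives the binding signal.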
# ELK1 = molecular target: T2, ELK1 (Homo sapiens, UniProt P19419 1-428); settings: protein: recombinant; tags: N-terminal GST; dsDNA, one strand shown
# T2 sequence: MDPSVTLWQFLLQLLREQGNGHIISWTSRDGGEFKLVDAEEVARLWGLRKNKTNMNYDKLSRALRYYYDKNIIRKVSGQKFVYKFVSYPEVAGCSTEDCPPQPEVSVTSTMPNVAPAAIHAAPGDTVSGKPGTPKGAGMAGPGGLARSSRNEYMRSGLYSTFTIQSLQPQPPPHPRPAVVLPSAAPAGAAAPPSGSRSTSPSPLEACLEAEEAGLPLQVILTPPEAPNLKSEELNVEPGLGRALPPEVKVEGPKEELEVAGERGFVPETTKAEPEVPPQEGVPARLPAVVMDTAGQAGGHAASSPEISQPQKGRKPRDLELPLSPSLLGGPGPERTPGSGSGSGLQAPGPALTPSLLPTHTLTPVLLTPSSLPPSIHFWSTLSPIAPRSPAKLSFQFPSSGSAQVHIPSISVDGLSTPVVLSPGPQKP
# How it was run: as §1
# GABPA = molecular target: T3, GABPA (Homo sapiens, UniProt Q06546 1-454); settings: protein: recombinant; tags: N-terminal GST; dsDNA, one strand shown
# T3 sequence: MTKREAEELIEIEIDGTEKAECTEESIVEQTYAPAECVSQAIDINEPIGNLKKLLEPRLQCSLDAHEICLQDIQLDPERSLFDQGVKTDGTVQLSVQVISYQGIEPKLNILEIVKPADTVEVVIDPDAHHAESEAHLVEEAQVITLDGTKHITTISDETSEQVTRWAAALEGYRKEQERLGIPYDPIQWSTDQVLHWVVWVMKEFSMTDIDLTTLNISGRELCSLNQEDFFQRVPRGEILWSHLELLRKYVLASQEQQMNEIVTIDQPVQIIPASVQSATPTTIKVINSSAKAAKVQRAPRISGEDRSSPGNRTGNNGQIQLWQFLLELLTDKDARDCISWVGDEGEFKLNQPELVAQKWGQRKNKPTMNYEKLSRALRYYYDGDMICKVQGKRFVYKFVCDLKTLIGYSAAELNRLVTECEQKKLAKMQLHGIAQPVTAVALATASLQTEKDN
# How it was run: as §1
# ERG = molecular target: T4, ERG (Homo sapiens, UniProt P11308 1-479); settings: protein: recombinant; tags: N-terminal GST; dsDNA, one strand shown
# T4 sequence: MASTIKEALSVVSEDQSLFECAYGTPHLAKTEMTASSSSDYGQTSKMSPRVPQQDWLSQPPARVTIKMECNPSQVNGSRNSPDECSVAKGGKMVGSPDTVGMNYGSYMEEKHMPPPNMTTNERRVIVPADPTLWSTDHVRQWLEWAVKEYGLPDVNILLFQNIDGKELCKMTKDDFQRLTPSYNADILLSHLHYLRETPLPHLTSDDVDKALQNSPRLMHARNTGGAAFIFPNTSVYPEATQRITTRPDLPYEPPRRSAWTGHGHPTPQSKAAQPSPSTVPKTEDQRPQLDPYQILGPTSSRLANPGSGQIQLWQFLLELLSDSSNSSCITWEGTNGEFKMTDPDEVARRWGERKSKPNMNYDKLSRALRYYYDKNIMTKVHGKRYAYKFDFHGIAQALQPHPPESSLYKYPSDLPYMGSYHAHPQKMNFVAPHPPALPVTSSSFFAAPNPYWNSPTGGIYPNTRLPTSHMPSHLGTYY
# How it was run: as §1
# ELF1 = ELF1 (Homo sapiens, UniProt P32519 1-619); settings: protein: recombinant; tags: N-terminal GST; dsDNA, one strand shown
# Chain of ELF1 (P32519 whole entry): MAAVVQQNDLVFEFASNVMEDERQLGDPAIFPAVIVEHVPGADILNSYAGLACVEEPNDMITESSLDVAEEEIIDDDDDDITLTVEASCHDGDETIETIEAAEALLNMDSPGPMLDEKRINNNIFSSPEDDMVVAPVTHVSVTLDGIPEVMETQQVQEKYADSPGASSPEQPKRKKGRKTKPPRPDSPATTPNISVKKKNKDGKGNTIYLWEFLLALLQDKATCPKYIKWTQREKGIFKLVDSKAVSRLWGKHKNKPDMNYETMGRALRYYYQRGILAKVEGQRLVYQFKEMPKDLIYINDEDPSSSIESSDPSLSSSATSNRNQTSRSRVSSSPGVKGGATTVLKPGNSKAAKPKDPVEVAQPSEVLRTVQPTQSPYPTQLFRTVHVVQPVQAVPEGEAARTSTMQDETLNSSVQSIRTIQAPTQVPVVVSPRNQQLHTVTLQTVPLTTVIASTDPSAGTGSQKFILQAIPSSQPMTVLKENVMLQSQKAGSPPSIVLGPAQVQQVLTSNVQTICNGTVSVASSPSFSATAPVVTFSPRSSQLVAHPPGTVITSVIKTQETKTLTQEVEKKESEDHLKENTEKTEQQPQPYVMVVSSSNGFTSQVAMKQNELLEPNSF
# How it was run: as §1
# EHF = molecular target: T5, EHF (Homo sapiens, UniProt Q9NZC4 1-300); settings: protein: recombinant; tags: N-terminal GST; dsDNA, one strand shown
# T5 sequence: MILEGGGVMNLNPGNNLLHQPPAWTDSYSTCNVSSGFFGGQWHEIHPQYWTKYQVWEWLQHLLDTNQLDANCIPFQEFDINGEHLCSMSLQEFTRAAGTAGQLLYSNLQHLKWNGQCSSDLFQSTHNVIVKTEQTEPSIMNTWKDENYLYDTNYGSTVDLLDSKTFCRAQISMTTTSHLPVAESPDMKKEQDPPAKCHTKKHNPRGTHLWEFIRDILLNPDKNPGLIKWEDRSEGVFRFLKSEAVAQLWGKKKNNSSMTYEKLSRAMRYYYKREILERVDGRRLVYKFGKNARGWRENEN
# How it was run: as §1
# SPI1 = SPI1 (Homo sapiens, UniProt P17947 1-270); settings: protein: recombinant; tags: N-terminal GST; dsDNA, one strand shown
# How it was run: as §1
# SPIB = SPIB (Homo sapiens, UniProt Q01892 1-262); settings: protein: recombinant; tags: N-terminal GST; dsDNA, one strand shown
# Chain of SPIB (Q01892 whole entry): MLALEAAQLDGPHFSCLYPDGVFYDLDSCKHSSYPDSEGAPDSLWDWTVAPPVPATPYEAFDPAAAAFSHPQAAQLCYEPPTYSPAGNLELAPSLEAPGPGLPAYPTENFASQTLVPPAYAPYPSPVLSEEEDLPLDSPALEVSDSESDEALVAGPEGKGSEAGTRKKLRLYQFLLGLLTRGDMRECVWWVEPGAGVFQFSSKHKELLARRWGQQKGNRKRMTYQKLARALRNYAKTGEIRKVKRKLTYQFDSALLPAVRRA
# How it was run: as §1
# ELK3 = molecular target: T6, ELK3 (Homo sapiens, UniProt P41970 1-407); settings: protein: recombinant; tags: N-terminal GST; dsDNA, one strand shown
# T6 sequence: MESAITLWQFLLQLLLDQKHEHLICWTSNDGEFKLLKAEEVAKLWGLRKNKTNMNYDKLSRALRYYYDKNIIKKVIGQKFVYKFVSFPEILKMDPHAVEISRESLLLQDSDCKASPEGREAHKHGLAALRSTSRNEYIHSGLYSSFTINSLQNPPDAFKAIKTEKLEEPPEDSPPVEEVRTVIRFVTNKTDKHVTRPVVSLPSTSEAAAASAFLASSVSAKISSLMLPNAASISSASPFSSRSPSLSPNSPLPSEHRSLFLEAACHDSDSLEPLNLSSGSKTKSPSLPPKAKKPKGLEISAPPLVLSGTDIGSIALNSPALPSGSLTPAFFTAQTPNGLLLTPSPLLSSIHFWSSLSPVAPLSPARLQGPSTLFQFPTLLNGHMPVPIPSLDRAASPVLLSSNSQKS
# How it was run: as §1
# FEV = molecular target: T7, FEV (Homo sapiens, UniProt Q99581 1-238); settings: protein: recombinant; tags: N-terminal GST; dsDNA, one strand shown
# T7 sequence: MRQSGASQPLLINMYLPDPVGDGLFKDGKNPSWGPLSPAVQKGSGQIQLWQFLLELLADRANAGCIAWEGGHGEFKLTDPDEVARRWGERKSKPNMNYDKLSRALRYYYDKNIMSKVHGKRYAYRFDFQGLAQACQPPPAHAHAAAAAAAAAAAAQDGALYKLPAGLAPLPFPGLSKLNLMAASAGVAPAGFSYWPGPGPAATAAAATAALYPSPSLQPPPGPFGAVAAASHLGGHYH
# How it was run: as §1
# ETV5 = ETV5 (Homo sapiens, UniProt P41161 1-510); settings: protein: recombinant; tags: N-terminal GST; dsDNA, one strand shown
# Chain of ETV5 (P41161 whole entry): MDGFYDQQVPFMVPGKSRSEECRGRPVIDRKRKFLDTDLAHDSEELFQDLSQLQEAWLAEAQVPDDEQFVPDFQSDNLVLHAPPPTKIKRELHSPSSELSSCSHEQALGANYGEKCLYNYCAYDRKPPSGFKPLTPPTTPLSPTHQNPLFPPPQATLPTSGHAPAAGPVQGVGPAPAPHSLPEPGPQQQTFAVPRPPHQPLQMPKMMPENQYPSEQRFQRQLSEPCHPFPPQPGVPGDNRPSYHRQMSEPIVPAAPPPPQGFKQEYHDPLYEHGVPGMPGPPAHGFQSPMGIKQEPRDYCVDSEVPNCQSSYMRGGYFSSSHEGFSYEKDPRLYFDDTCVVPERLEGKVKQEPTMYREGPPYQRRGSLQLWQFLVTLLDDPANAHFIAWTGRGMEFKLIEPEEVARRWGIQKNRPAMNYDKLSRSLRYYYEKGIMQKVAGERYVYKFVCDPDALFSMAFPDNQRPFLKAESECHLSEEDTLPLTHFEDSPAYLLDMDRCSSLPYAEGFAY
# How it was run: as §1
# HSF1 = HSF1 (Homo sapiens, UniProt Q00613 1-529); settings: protein: recombinant; tags: N-terminal GST; chain copies: 3; dsDNA, one strand shown
# Chain of HSF1 (Q00613 whole entry): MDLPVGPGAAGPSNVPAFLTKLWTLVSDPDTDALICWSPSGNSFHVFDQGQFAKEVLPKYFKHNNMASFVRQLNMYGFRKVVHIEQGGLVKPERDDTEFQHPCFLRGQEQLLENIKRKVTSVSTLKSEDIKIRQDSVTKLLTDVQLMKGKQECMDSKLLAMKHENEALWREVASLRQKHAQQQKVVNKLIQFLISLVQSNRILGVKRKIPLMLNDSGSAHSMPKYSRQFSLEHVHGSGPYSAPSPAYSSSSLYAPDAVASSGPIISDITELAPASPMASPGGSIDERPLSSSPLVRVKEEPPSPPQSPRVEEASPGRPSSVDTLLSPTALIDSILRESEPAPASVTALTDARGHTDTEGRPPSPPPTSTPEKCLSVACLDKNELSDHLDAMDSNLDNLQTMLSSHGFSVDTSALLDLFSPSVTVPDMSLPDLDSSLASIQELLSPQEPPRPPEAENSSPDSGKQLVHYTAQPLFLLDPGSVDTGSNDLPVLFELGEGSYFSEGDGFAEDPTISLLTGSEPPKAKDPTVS
# How it was run: as §1
# SPIC = molecular target: T8, SPIC (Homo sapiens, UniProt Q8N5J4 1-248); settings: protein: recombinant; tags: N-terminal GST; dsDNA, one strand shown
# T8 sequence: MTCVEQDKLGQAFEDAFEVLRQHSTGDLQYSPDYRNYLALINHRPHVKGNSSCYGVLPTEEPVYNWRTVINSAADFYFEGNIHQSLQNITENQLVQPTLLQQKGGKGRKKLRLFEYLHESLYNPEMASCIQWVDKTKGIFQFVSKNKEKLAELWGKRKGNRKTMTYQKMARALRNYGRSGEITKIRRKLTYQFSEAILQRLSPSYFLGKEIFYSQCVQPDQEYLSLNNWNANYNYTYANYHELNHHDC
# How it was run: as §1
# ELF4 = ELF4 (Homo sapiens, UniProt Q99607 1-663); settings: protein: recombinant; tags: N-terminal GST; dsDNA, one strand shown
# Chain of ELF4 (Q99607 whole entry): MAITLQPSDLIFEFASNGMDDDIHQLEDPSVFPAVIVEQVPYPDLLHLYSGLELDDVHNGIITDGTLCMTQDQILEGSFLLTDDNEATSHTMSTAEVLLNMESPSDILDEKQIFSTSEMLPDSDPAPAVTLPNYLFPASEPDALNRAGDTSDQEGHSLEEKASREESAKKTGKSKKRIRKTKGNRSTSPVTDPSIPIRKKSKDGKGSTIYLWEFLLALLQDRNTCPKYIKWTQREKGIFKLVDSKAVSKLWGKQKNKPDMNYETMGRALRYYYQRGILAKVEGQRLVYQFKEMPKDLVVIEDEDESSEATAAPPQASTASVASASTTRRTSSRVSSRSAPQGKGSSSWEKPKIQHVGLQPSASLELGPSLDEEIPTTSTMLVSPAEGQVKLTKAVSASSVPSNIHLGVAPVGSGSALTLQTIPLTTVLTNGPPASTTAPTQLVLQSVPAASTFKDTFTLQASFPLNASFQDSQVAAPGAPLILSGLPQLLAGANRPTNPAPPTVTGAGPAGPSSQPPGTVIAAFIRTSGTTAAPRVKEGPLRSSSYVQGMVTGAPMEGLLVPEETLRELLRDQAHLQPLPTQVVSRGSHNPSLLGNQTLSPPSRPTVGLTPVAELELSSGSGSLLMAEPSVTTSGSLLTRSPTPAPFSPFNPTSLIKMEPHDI
# How it was run: as §1
# ELK4 = molecular target: T9, ELK4 (Homo sapiens, UniProt P28324-2 1-405); settings: protein: recombinant; tags: N-terminal GST; dsDNA, one strand shown
# T9 sequence: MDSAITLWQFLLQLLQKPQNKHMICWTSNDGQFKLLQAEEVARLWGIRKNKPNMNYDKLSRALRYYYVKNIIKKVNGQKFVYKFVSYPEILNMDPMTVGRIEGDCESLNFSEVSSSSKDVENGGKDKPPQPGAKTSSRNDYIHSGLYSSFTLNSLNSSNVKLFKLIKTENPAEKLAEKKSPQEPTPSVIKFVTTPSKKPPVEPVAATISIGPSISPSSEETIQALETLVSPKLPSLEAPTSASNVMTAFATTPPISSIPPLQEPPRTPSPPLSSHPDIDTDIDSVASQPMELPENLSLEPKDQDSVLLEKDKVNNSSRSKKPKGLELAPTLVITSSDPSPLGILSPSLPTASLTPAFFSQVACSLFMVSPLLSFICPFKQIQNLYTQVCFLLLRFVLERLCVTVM
# How it was run: as §1
# ETV2 = molecular target: T10, ETV2 (Homo sapiens, UniProt O00321 1-342); settings: protein: recombinant; tags: N-terminal GST; dsDNA, one strand shown
# T10 sequence: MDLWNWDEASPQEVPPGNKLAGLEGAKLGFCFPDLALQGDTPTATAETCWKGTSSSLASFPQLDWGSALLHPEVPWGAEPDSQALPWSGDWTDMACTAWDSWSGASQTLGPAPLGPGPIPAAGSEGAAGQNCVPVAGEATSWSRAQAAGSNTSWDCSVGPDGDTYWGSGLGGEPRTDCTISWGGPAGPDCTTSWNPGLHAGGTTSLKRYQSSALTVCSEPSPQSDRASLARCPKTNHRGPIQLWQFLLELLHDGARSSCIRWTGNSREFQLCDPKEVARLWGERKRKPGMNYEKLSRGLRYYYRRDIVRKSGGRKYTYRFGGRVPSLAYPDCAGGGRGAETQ
# How it was run: as §1
# ELF3 = molecular target: T11, ELF3 (Homo sapiens, UniProt P78545 1-371); settings: protein: recombinant; tags: N-terminal GST; dsDNA, one strand shown
# T11 sequence: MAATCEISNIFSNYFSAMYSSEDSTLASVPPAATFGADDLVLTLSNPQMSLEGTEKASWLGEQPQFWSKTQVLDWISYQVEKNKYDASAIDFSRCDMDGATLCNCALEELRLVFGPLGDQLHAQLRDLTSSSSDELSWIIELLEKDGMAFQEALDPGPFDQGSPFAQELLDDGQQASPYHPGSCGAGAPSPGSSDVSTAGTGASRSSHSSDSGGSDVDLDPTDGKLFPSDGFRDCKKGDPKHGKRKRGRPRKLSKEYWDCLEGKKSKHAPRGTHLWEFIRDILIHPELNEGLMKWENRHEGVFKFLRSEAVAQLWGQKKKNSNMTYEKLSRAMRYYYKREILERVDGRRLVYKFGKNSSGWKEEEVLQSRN
# How it was run: as §1
# CRX = CRX (Homo sapiens, UniProt O43186 1-299); settings: protein: recombinant; tags: N-terminal GST; dsDNA, one strand shown
# Chain of CRX (O43186 whole entry): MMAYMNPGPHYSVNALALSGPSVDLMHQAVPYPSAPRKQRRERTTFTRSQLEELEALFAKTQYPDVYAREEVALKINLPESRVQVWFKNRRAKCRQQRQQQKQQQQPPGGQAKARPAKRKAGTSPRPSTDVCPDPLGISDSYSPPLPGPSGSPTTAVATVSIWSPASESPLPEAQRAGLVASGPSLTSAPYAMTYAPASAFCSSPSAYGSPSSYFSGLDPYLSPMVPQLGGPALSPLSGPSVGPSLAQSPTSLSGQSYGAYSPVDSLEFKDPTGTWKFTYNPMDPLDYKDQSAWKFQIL
# How it was run: as §1
# ETV1 = ETV1 (Homo sapiens, UniProt P50549 1-477); settings: protein: recombinant; tags: N-terminal GST; dsDNA, one strand shown
# Chain of ETV1 (P50549 whole entry): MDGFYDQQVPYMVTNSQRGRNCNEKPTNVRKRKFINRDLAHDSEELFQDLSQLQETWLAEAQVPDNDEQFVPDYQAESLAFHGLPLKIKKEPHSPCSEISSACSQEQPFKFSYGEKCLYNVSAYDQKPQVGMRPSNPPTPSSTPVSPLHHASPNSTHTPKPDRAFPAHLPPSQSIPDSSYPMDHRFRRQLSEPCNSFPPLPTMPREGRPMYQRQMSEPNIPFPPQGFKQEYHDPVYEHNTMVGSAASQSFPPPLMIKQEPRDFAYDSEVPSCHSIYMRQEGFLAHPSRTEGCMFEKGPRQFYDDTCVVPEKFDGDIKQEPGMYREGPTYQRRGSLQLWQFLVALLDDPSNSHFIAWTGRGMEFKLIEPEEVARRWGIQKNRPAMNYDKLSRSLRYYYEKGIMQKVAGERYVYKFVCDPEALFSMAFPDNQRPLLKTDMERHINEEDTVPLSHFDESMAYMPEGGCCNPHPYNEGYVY
# How it was run: as §1
sequence,measurement,setting,value
GTCCTA,binding signal,FLI1,"1.15 fold enrichment (6-mer frequency, TF over GST control)"
same,binding signal,ELK1,"1.19 fold enrichment (6-mer frequency, TF over GST control)"
same,binding signal,GABPA,"1.22 fold enrichment (6-mer frequency, TF over GST control)"
same,binding signal,ERG,"1.14 fold enrichment (6-mer frequency, TF over GST control)"
same,binding signal,ELF1,"1.12 fold enrichment (6-mer frequency, TF over GST control)"
same,binding signal,EHF,"1.16 fold enrichment (6-mer frequency, TF over GST control)"
same,binding signal,SPI1,"1.16 fold enrichment (6-mer frequency, TF over GST control)"
same,binding signal,SPIB,"1.18 fold enrichment (6-mer frequency, TF over GST control)"
same,binding signal,ELK3,"1.12 fold enrichment (6-mer frequency, TF over GST control)"
same,binding signal,FEV,"1.07 fold enrichment (6-mer frequency, TF over GST control)"
same,binding signal,ETV5,"1.16 fold enrichment (6-mer frequency, TF over GST control)"
same,binding signal,HSF1,"1.03 fold enrichment (6-mer frequency, TF over GST control)"
same,binding signal,SPIC,"1.16 fold enrichment (6-mer frequency, TF over GST control)"
same,binding signal,ELF4,"1.18 fold enrichment (6-mer frequency, TF over GST control)"
same,binding signal,ELK4,"1.13 fold enrichment (6-mer frequency, TF over GST control)"
same,binding signal,ETV2,"1.31 fold enrichment (6-mer frequency, TF over GST control)"
same,binding signal,ELF3,"1.2 fold enrichment (6-mer frequency, TF over GST control)"
same,binding signal,CRX,"1.06 fold enrichment (6-mer frequency, TF over GST control)"
same,binding signal,ETV1,"1.12 fold enrichment (6-mer frequency, TF over GST control)"
